Test [1] in a line: nuclear p53 accumulation, HPV+ cells – imaging, p53-positive nuclei imaging, 24 h, 48 h (AID 1508601). To be noted: 24/48 h.
Test [2] addresses Cellular tumor antigen p53 (Homo sapiens) (UniProt P04637). The test is described as above. The settings on record: 24/48 h, stronger effect = higher value.
[3] abbreviates: measured here: cell number at 24 h, Library stock concentration: 10 mM.
The mark [4] stands for this setting: measured here: cell number at 48 h, Library stock concentration: 10 mM.
The mark [5] stands for this setting: Library stock concentration: 10 mM.
Setting [6] is: measured here: p53 positive nuclei at 24 h, Library stock concentration: 10 mM.
[7] abbreviates: measured here: cell number at 24 h, concentration not given here.
[8] abbreviates: measured here: cell number at 48 h, concentration not given here.
[9] abbreviates: measured here: p53 positive nuclei at 24 h, concentration not given here.

Screen size: about 5,700 compounds; about 85 (1%) were called active. Cut-off read from the data, not from the text of the source: active = p53-positive nuclei above about 36% (passing the limit was not always enough); inactive = the rest. The full list was thinned out, with actives kept by preference.

Cellular tumor antigen p53 (Homo sapiens), sequence (P04637 whole entry, looked up): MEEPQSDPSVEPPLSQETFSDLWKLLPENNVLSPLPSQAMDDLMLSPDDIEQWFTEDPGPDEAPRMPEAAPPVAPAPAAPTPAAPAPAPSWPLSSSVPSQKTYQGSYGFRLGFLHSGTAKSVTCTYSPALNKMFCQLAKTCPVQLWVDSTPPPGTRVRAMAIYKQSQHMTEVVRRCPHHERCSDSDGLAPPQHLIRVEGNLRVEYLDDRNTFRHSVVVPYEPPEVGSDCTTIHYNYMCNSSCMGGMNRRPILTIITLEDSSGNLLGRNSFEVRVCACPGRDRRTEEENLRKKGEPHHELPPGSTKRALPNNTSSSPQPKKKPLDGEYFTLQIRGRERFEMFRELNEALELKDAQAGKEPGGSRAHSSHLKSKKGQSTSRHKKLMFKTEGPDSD

`Cc1sc2c(c1C)C(c1ccc(Cl)cc1)=NC(CC(=O)Nc1ccc(O)cc1)c1nnc(C)n1-2` (stereo not drawn): the nuclei count, normalised amounted to 110% in test [1] (measured here: cell number at 24 h, Library stock concentration: 80 uM); 120% in test [1] (measured here: cell number at 24 h, Library stock concentration: 400 uM); 113% in test [1] (measured here: cell number at 24 h, Library stock concentration: 2 mM); 119% in test [1] (measured here: cell number at 24 h, Library stock concentration: 3.33 mM); 114% in test [1] (setting [3]); 108% in test [1] (measured here: cell number at 48 h, Library stock concentration: 80 uM). In addition, the nuclei count, normalised in test [1] (measured here: cell number at 48 h, Library stock concentration: 400 uM) worked out at 119%; in test [1] (measured here: cell number at 48 h, Library stock concentration: 2 mM), 111%; in test [1] (measured here: cell number at 48 h, Library stock concentration: 3.33 mM), 117%; in test [1] (setting [4]), 109%. For the same compound, the p53-positive nuclei, normalised in test [2] (Library stock concentration: 80 uM) is 0.0544% (inactive); in test [2] (Library stock concentration: 400 uM), 0.0288% (inactive); in test [2] (Library stock concentration: 2 mM) it was 3.49% (inactive); in test [2] (Library stock concentration: 3.33 mM) it was 3.67% (inactive); in test [2] (setting [5]), 9.67% (inactive); in test [2] (measured here: p53 positive nuclei at 24 h, Library stock concentration: 80 uM) it was 0.123%. The p53-positive nuclei, normalised in test [2] (measured here: p53 positive nuclei at 24 h, Library stock concentration: 400 uM) was determined as 0.712%; in test [2] (measured here: p53 positive nuclei at 24 h, Library stock concentration: 2 mM) it was 19.6%; in test [2] (measured here: p53 positive nuclei at 24 h, Library stock concentration: 3.33 mM) it was 10.4%; in test [2] (setting [6]) it was 46.6%.

Take `CCCCC/C=C\C/C=C\C/C=C\C/C=C\CCCC(=O)N[C@@H](CO)C(=O)O`: the nuclei count, normalised in test [1] (setting [7]) was determined as 108%; in test [1] (setting [8]) it was 107%. In addition, the p53-positive nuclei, normalised in test [2] (concentration not given here) was 0.0364% (inactive); in test [2] (setting [9]), -0.0848%.

On to `C=C(C)[C@@H]1CCC(C)=C[C@H]1c1c(OC)cc(CCCCC)cc1OC`, for which the nuclei count, normalised in test [1] (setting [7]) was found to be 107%; in test [1] (setting [8]) it was 109%. Besides, the p53-positive nuclei, normalised in test [2] (concentration not given here) was 0.00281% (inactive); in test [2] (setting [9]), -0.021%.

Regarding `CCCCC/C=C\C/C=C\C/C=C\C/C=C\CCCC(=O)NC1CC1`, the nuclei count, normalised in test [1] (setting [7]) and in test [1] (setting [8]) was 110% each time. Further, the p53-positive nuclei, normalised in test [2] (concentration not given here) was -0.0789% (inactive); in test [2] (setting [9]), -0.0843%.

Regarding `CO[C@H]1[C@H](O)[C@@H](O[C@H]2CC[C@]3(C=O)C4CC[C@]5(C)[C@@H](C6=CC(=O)OC6)CC[C@]5(O)C4CC[C@@H]3C2)O[C@@H](C)[C@@H]1O` (stereo partly drawn), the nuclei count, normalised in test [1] (setting [7]) was found to be 35.5%; in test [1] (setting [8]), 25.2%. Besides, the p53-positive nuclei, normalised in test [2] (concentration not given here) was 50.3% (active); in test [2] (setting [9]) it was 2.96%.

In the case of `CC1OC(O[C@H]2CC[C@@]3(C)[C@@H](CC[C@@H]4[C@H]3CC[C@]3(C)[C@@H](C5=CC(=O)OC5)CC[C@]43O)C2)CC(O)C1O` (stereo partly drawn), the nuclei count, normalised in test [1] (measured here: cell number at 24 h, Library stock concentration: 500 nM) worked out at 65.6%; in test [1] (measured here: cell number at 24 h, Library stock concentration: 1.5 uM), 57.4%; in test [1] (measured here: cell number at 24 h, Library stock concentration: 4.6 uM), 53%; in test [1] (measured here: cell number at 24 h, Library stock concentration: 13.7 uM), 48.6%; in test [1] (measured here: cell number at 24 h, Library stock concentration: 41 uM) it was 45.4%; in test [1] (measured here: cell number at 24 h, Library stock concentration: 123 uM), 41.8%. Further, the nuclei count, normalised in test [1] (measured here: cell number at 24 h, Library stock concentration: 370 uM) worked out at 40.1%; in test [1] (measured here: cell number at 24 h, Library stock concentration: 1.111 mM), 41.7%; in test [1] (measured here: cell number at 24 h, Library stock concentration: 3.333 mM), 42.7%; in test [1] (setting [3]), 42.7%; in test [1] (measured here: cell number at 48 h, Library stock concentration: 500 nM), 46.8%; in test [1] (measured here: cell number at 48 h, Library stock concentration: 1.5 uM), 37.2%. Further, the nuclei count, normalised came out at 33.8% in test [1] (measured here: cell number at 48 h, Library stock concentration: 4.6 uM); 32.8% in test [1] (measured here: cell number at 48 h, Library stock concentration: 13.7 uM); 29.8% in test [1] (measured here: cell number at 48 h, Library stock concentration: 41 uM); 30.1% in test [1] (measured here: cell number at 48 h, Library stock concentration: 123 uM); 27.4% in test [1] (measured here: cell number at 48 h, Library stock concentration: 370 uM); 28.3% in test [1] (measured here: cell number at 48 h, Library stock concentration: 1.111 mM). Also, the nuclei count, normalised in test [1] (measured here: cell number at 48 h, Library stock concentration: 3.333 mM) was determined as 30.1%; in test [1] (setting [4]), 29%. The p53-positive nuclei, normalised in test [2] (Library stock concentration: 500 nM) was 1.14% (inactive); in test [2] (Library stock concentration: 1.5 uM) it was 2.17% (inactive); in test [2] (Library stock concentration: 4.6 uM), 5.96% (inactive); in test [2] (Library stock concentration: 13.7 uM), 13.9% (inactive); in test [2] (Library stock concentration: 41 uM), 17.9% (inactive); in test [2] (Library stock concentration: 123 uM), 17.3% (inactive). Also, the p53-positive nuclei, normalised in test [2] (Library stock concentration: 370 uM) was 15.8% (inactive); in test [2] (Library stock concentration: 1.111 mM) it was 18.6% (inactive); in test [2] (Library stock concentration: 3.333 mM), 15.3% (inactive); in test [2] (setting [5]), 14% (inactive); in test [2] (measured here: p53 positive nuclei at 24 h, Library stock concentration: 500 nM), 0.0832%; in test [2] (measured here: p53 positive nuclei at 24 h, Library stock concentration: 1.5 uM), 0.441%. Also, the p53-positive nuclei, normalised in test [2] (measured here: p53 positive nuclei at 24 h, Library stock concentration: 4.6 uM) is 2.38%; in test [2] (measured here: p53 positive nuclei at 24 h, Library stock concentration: 13.7 uM), 2.28%; in test [2] (measured here: p53 positive nuclei at 24 h, Library stock concentration: 41 uM) it was 1.13%; in test [2] (measured here: p53 positive nuclei at 24 h, Library stock concentration: 123 uM), 0.939%; in test [2] (measured here: p53 positive nuclei at 24 h, Library stock concentration: 370 uM) it was 1.03%; in test [2] (measured here: p53 positive nuclei at 24 h, Library stock concentration: 1.111 mM), 1.24%. Besides, the p53-positive nuclei, normalised in test [2] (measured here: p53 positive nuclei at 24 h, Library stock concentration: 3.333 mM) is 1.62%; in test [2] (setting [6]), 0.952%.

With `C[C@@H]1O[C@@H](O[C@H]2CC[C@]3(C=O)C4CC[C@]5(C)[C@@H](C6=CC(=O)OC6)CC[C@]5(O)C4CC[C@]3(O)C2)[C@H](O)[C@H](O)[C@H]1O` (stereo partly drawn), the nuclei count, normalised in test [1] (setting [7]) was found to be 35.2%; in test [1] (setting [8]), 23.7%. The p53-positive nuclei, normalised was 28.5% (inactive) in test [2] (concentration not given here) and 2.41% in test [2] (setting [9]).

As for `O=c1c2cc(F)ccc2ncn1Cc1cn2ccccc2n1`, the nuclei count, normalised in test [1] (setting [7]) came out at 98.7%; in test [1] (setting [8]) it was 106%. Also, the p53-positive nuclei, normalised in test [2] (concentration not given here) was -0.262% (inactive); in test [2] (setting [9]), -0.23%.

For the compound `CCCCC/C=C\C/C=C\C/C=C\C/C=C\CCCC(=O)NC`, the nuclei count, normalised in test [1] (setting [7]) amounted to 104%; in test [1] (setting [8]), 99.6%. Also, the figures for the p53-positive nuclei, normalised in test [2] (concentration not given here) and in test [2] (setting [9]) were 0.0321% (inactive) and -0.0963%, respectively.

The values above are taken from PubChem BioAssay AID1508601 (ICCB-Longwood Screening Facility, Harvard Medical School, 2020).
